Molecules are shown by their SMILES. This is part of a sample that, as a whole, favours compounds with a hit. Of some 83,000 tested, about 20% had one in any assay.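 Method: cells in 96-well plates; compound added at one concentration; 48 h incubation; percent growth measured; values under 10 scored active.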 A number with no mark means an inactive call. The source made the active and inactive calls.

The source of these data is PubChem BioAssay (NCI).

Experiment in all cases: NCI-60 one-dose screen, 48 h (100 = growth as untreated, 0 = no growth, -100 = all killed)
What all share (conditions): 10 µM unless noted

Assay [1] concerns HT29 colon.
Assay [2] relates to SNB-75 CNS.
In assay [3] the test system is SNB-19 CNS.
Assay [4] deals with U251 CNS.
Assay [5] has as its system PC-3 prostate.
Assay [6] concerns SK-MEL-5 melanoma.
Assay [7] concerns UACC-62 melanoma.
Assay [8] relates to LOX IMVI melanoma.
The test system of assay [9] is SK-MEL-28 melanoma.
The subject of assay [10] is SK-MEL-2 melanoma.
Assay [11] deals with EKVX NSCLC.
Assay [12] relates to SN12C renal.
Assay [13] concerns UO-31 renal.
For assay [14], the system named is TK-10 renal.
Assay [15] has as its system ACHN renal.
In assay [16] the test system is CAKI-1 renal.
Assay [17] relates to A498 renal.
The subject of assay [18] is CCRF-CEM leukemia.
The subject of assay [19] is MOLT-4 leukemia.
Assay [20] concerns SR leukemia.

Turning to `O=C(CSCC(=O)N/N=C/c1ccccc1O)N/N=C\c1ccccc1O`, the growth is 42.7% in [1]; 36.8% in [2]; 31.2% in [3]; 26.8% in assay [4]; 25% in assay [5]; 24% in [6]. Also, the growth in assay [7] is 11.2%; in assay [8] it was 12.4%; in assay [9] it was 40.4%; in [10], 16.7%; in [11], 44.8%; in assay [12], 29%. Besides, the growth in assay [13] is 7.47% (active); in [14] it was 24.4%; in [15], 11.9%; in assay [16] it was 11.4%; in assay [17], 99.1%; in assay [18], 3.39% (active). For the same compound, the growth was -4.94% (active) in assay [19] and 3.96% (active) in assay [20].
In the case of `COc1ccc(-c2nn(-c3cccc(Cl)c3)cc2C2CC(c3ccccc3)=NN2C(C)=O)cc1` (stereo not given), the growth is 62.7% in assay [1]; -3.45% (active) in assay [2]; 72.9% in assay [3]; 66.7% in [4]; 69% in [5]; 77.2% in assay [6]. For the same compound, the growth is 83.5% in [7]; 76.7% in assay [8]; 69.9% in [9]; -2.7% (active) in [10]; 67.6% in assay [11]; 69.7% in assay [12]. Besides, the growth in assay [13] was 58.9%; in [14], 62.8%; in assay [15] it was 15.1%; in assay [16], 53%; in [17], 56.9%; in assay [18] it was 83%. The values for the growth in assay [19] and in assay [20] were 93.9% and 75.6%, respectively.
As to `Nc1nc(SCc2ccccc2Cl)c(-c2ccccc2)c(SCc2ccccc2Cl)n1`, the growth in assay [1] is 64.3%; in assay [2], 107%; in [3], 116%; in assay [4], 86.9%; in assay [5] it was 76.3%; in assay [6], 109%. The growth in [7] is 99.6%; in assay [8], 84.7%; in assay [9] it was 101%; in assay [10] it was 120%; in assay [11], 97.3%; in [12], 104%. Moreover, the growth in [13] is 69.9%; in assay [14], 97.7%; in [15], 91.4%; in assay [16], 79.6%; in assay [17], 67.6%; in [18], 78.4%. Besides, the values for the growth in [19] and in assay [20] were 90.9% and 96.3%, respectively.
For `CCN(CC)CCOc1ccccc1-n1c(C)ccc1-c1ccccc1`, the growth in assay [1] is 34.5%; in assay [2], 93%; in assay [3], 102%; in assay [4], 85.3%; in assay [5], 62.8%; in assay [6], 90.8%. In addition, the growth in [7] is 106%; in assay [8], 88.5%; in [9], 119%; in [10], 102%; in assay [11], 83.8%; in assay [12], 91.7%. Moreover, the growth in assay [13] was 55.2%; in [14], 85.2%; in [15], 105%; in [16], 85.1%; in assay [17], 65.1%; in assay [18], 28.1%. Besides, the growth in assay [19] is -35.2% (active); in assay [20], -29.4% (active).
With `CO[C@H]1/C=C/O[C@@]2(C)Oc3c(C)c(O)c4c(O)c(c(/C=N/N5C(C)CN(Cc6ccccc6)CC5C)c(O)c4c3C2=O)NC(=O)/C(C)=C\C=C\[C@H](C)[C@H](O)[C@@H](C)[C@@H](O)[C@@H](C)[C@H](OC(C)=O)[C@@H]1C` (stereo not given in full), the growth in assay [1] was 87.6%; in assay [2] it was 127%; in [3], 97.8%; in [4] it was 56.9%; in assay [5] it was -19.5% (active); in assay [6] it was 67.4%. In addition, the growth in assay [7] is 72.8%; in assay [8], 76%; in assay [9], 94.2%; in assay [10] it was -39.4% (active); in [11], 64.7%; in assay [12], 87%. Moreover, the growth in [13] is 34.1%; in assay [14], 69.1%; in assay [15], 70.1%; in assay [16], 117%; in [17], 96.1%; in assay [18], 285%. The growth in assay [19] was 217%; in assay [20], 212%.
On to `Cc1cc(NC(=O)c2ccc(N)cc2)ccc1N=Nc1ccc2c(O)c(N=Nc3ccc(Cl)c(S(=O)(=O)O)c3)c(S(=O)(=O)O)cc2c1`, for which the growth in assay [1] was 91%; in assay [2] it was 104%; in assay [3], 105%; in [4] it was 68.7%; in assay [5], 92%; in [6], 65.1%. For the same compound, the growth in assay [7] was 88.5%; in assay [8], 72.7%; in assay [9], 96.4%; in assay [10], 98.3%; in [11], 106%; in assay [12], 102%. Further, the growth is 79.5% in assay [13]; 73% in assay [14]; 71.5% in [15]; 87.1% in assay [16]; 88.9% in assay [17]; 55.7% in assay [18]. For the same compound, the results for the growth in assay [19] and in [20] were 99.3% and 66.5%, respectively.
As to `Nc1cc(Cl)c(S(N)(=O)=O)cc1S(N)(=O)=O`, the growth in assay [1] is 122%; in [2], 86.7%; in assay [3] it was 113%; in assay [4] it was 100%; in assay [5], 106%; in assay [6], 102%. Moreover, the growth in [7] is 101%; in assay [8] it was 101%; in assay [9], 121%; in [10], -16.2% (active); in assay [11] it was 111%; in assay [12] it was 109%. Moreover, the growth in [13] was 102%; in assay [14], 97.5%; in [15], 101%; in assay [16], 107%; in assay [17] it was 116%; in [18] it was 95.7%. In addition, the growth in [19] was 158%; in assay [20] it was 123%.
For the compound `NC(N)=N/N=C(/c1ccccc1)c1ccc(Cl)cc1`, the growth in [1] is 25.6%; in assay [2] it was 56.1%; in [3], 63.8%; in assay [4], 70.8%; in assay [5], 72.8%; in assay [6], 56.8%. Moreover, the growth is 74.4% in assay [7]; 74.4% in assay [8]; 53.9% in assay [9]; 118% in [10]; 60.6% in assay [11]; 68.9% in assay [12]. The growth in assay [13] is 95.4%; in [14], 94.1%; in assay [15], 104%; in assay [16] it was -17.2% (active); in assay [17] it was 56.5%; in assay [18], 125%. For the same compound, the growth in assay [19] was 125%; in assay [20], 50.3%.
